Data from PubChem BioAssay AID1508600 (Functional Genomics Laboratory (NCATS/FGL), 2020).
Hit rate of the full screen: of about 53,000 sequences, about 3,700 (7%) were called active. This is one part of a sample in which actives are shown more often than they occur. Values without a mark were called inactive.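 Rule for the calls: active = gene knockdowns whose robust z-score for IL-1 alpha signal is at least 2 or at most -2, so actives lie on both sides; inactive = the rest.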

assay: Components of the Cytosolic LPS Sensing Pathway: Gene Identification via Genome-wide siRNA Screen; details: RAW264.7 macrophages, IL-1a HTRF, actives lie on both sides, screened at 100 nM (by protocol), cells primed 5 h with Pam3CSK4 first;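 note: robust z of the log signal after scaling to non-targeting control siRNA wells of the plate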
Method in brief: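 Supernatant IL-1a by HTRF from RAW264.7 cells primed with Pam3CSK4 (5 hours) and transfected with LipidA (24 hour) after 48h siRNA knockdown at 100 nM; cell viability checked with CellTiter-Glo.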

Row | Sequence | z-score
1 | GGUUGUCUUCAACACCAAATT against Lgals7 | -0.147
2 | GGGAUAUGUGAAGCCUCAGTT against Mospd3 | -1.21
3 | GCGACUUCGCUAUAUCAAGTT against Samhd1 | 1.65
4 | GGUUUCAUGAAAGAGGAGCTT against Cbs | -0.926
5 | GGGCUAGAUGAAUUUUUGATT against Aplnr | -0.181
6 | CCUAUACCCUGGAAAGGCATT against Pigz | 1.59
7 | GGAAGAAAACAGCGAUUUGTT against Ppp1r15a | -0.447
8 | GGGCCAUUGUCAAGGUGAUTT against Olfr632 | -0.408
9 | GGAAAGAGGGAAACUAAUUTT against Abhd17a | -0.694
10 | GGAGACUGCUAUAUUGGCUTT against 1700092C17Rik | -0.147
11 | CGCAUGCCUGUAAAAUAAATT against 2310057M21Rik | -1.37
12 | GCAAAGGAGGCUUCUAUUGTT against Olfr380 | -0.803
13 | GCAAUAUGUGACAAACUUCTT against Ptpn22 | 2.06 (active)
14 | GGAACGAAUUUUAGAUGCATT against Rbbp8 | 1.14
15 | GCUGUGUGCCACUUUAUGUTT against Ebna1bp2 | 0.583
16 | GGUAUUGGGCCAUUGGUUGTT against Mapkapk3 | 0.705
17 | GGCUGUUUGGCUUGUUUAATT against Golga7 | 1.82
18 | GGGAUAUUCAAAAUACUAGTT against Hells | 0.653
19 | GGCUGUAAUGAGGACUGAUTT against Ss18l2 | 3.25 (active)
20 | GCGGCUCCAUCAGAAAAUGTT against Htatip2 | 0.526
21 | GCAGGGAUCUGCUAAGCUATT against Hey1 | -0.953
22 | GGAGCAGAUGAGAUCCAAGTT against Cdc42se1 | -0.256

Row | Sequence | z-score
23 | GGAGUACGAGCAAAUGGUGTT against Nfkbia | 0.5
24 | GGGUUUCCAAGAAGGAAGCTT against Utp25 | 0.852
25 | GGAUGAAGAUGAAAAGGAATT against Ube3a | -0.519
26 | CGCAACAGCUAGGAUUUUUTT against Me1 | 0.193
27 | GGCUUACAAUGUGAUUUACTT against Cd7 | 1.92
28 | CCCAGAGCAUGCCAUCAACTT against Orm3 | -0.38
29 | GGACAUAGCAUCUUCACUUTT against Mpp3 | -1.31
30 | GCCUGGUUAUUAAUUUAUCTT against Dzank1 | -0.724
31 | GGAAGAUGAGAAAAUUCCATT against Ccni | -0.44
32 | CCCUGACUUGUCCUUACAATT against Trem3 | -0.831
33 | GGCCUUUGGGAAAACAUGGTT against Zcchc14 | -2.16 (active)
34 | CCCAGACUCAGUUUUAACUTT against Spsb4 | -1.88
35 | CCUAAGCCCUCUAAGGCAATT against Pik3r2 | -0.753
36 | GGCAACAUGCGGACAACAUTT against Trim14 | -0.42
37 | GGAACGAAGUCUGAAACACTT against A730018C14Rik | -1.89
38 | GGAUGUAGAUGUUGGUUUUTT against Kcnj14 | 2.52 (active)
39 | GGCCAUCACUAUUAGCCUCTT against Vmn1r70 | -0.214
40 | GGGCUCCUUUUUUUUUUUUTT against Frat1 | -2.55 (active)
41 | CGGUAGAGUCAGCAUUUGATT against Sez6 | -0.231
42 | CCUGCUUAUUUAUGUACGATT against Tob2 | 1.27
43 | CCAAAGAAGGUGAGAUUUGTT against Clstn1 | -0.161
44 | GGAUGGUGAAAAUCUUGAGTT against Mindy1 | 1.39

Row | Sequence | z-score
45 | GUGGUAAACAGAAUGGUGATT against Ccdc92b | -1
46 | CCUGAACACAAGUGCUGGUTT against Clec4a4 | -1.8
47 | GCAACAAUAAAUCGUACAGTT against Nupr1 | 0.246
48 | GGCAGAAGAGUGGUACUUUTT against Fyn | -1.63
49 | GGUGGUGUUAAAAUAUACUTT against Gnl3 | 3.07 (active)
50 | GGAUGUCUGACUCAGGUCUTT against Olfr829 | 0.0622
51 | GCUGGACAUCGACUUUGGATT against Prnd | -1.54
52 | CCUCAGGAUACAGACCCACTT against Frg2f1 | -0.35
53 | GGCUCUUUCAACGUAAAUUTT against Fan1 | -2.72 (active)
54 | GGUCAGCAUCACCUACGAUTT against Prss8 | -0.688
55 | GGCAUAUUCCGUUUUUAAATT against Pafah1b1 | -1.09
56 | CCAGAAGAGUACUGUUUUATT against Tpm4 | 2.17 (active)
57 | GGAAGGUCAAAGUCCUUUATT against Pitpnm2 | -0.685
58 | GCCACAACCACCUGAACUUTT against Amigo1 | -0.854
59 | GGUGGACUUAUAUGGUUUUTT against St3gal1 | 0.408
60 | GCUACAGACUGAACAAUGATT against Rbm17 | -2.08 (active)
61 | GGCCUUUGAUGACUUCAUCTT against Cacna1h | 0.904
62 | GCAGAAGCGUGGCAUUGUATT against Ins2 | 0.5
63 | CGGAUCUGAGAUAAAGACGTT against Arsj | 1
64 | CCUGUACUCUAUAUUCUGUTT against Pld2 | 0.98
65 | GCAGGGUACUGGCUAAAUATT against Cd40 | 2.93 (active)
66 | CCUCUUAAACAUGUCCUAGTT against Atp6v0a2 | -1.04

Row | Sequence | z-score
67 | GGUGGUUGAACAUAAGACUTT against Zfp688 | 1.27
68 | GGACAAAGUCACAGAGUCCTT against Slc26a5 | -2.08 (active)
69 | GCACAGAGGAUGUACGUUATT against Cstad | -0.665
70 | GCCAUCGCUAACUUACGGATT against Gdpd5 | -1.81
71 | CGGCAAAUUCGUGAAAAGGTT against Olfr575 | 0.118
72 | GCCUUGUGACAGCAUUAGUTT against Slc6a13 | -0.0361
73 | CCAGAUACCCAUAAUAUCUTT against Mbnl1 | -0.604
74 | CCAUAAACUAUGAGUUUUGTT against Elovl7 | 2.4 (active)
75 | GGAGUGAUUCAGUGAAAACTT against Iqcf3 | -0.289
76 | GGUAAACGAUGUACAGUUGTT against Notch2 | 2.6 (active)
77 | GGUCUACUCUUCAUAUCGCTT against Rab3d | -0.566
78 | GGAGAAACUGGCAGACCUUTT against Washc3 | -0.388
79 | GCAUAUGCUUUUACAACACTT against Zfp280c | 0.252
80 | GGUGACAAAAAGUCAAAGATT against Dis3l2 | -0.542
81 | GCAAUGAGUACUAUCAUACTT against Gnal | -2.71 (active)
82 | AUCUCUCCUGUUCUAACACTT against Olfr26 | -0.242
83 | GCUGCUCAAUCGGAAAUACTT against Clk1 | -2.06 (active)
84 | GCGAAUGUAGUGUAUUAUGTT against Prkd1 | 0.259
85 | GGUUUUAAUUGUUCAGACGTT against Lrrtm3 | 0.35
86 | GCGACGAGAAGAAUCUGCUTT against Mtcl1 | -0.641
87 | CCAUCAACCCAUCAUGUGCTT against Pitpnc1 | -1.25
88 | GCCAAAUUGUCCCGGGCAUTT against Usp39 | 0.457

Row | Sequence | z-score
89 | GGCUUACAAAAAGUACAUCTT against Tpt1 | 4.36 (active)
90 | GGAACAAAGACAUGUAUCATT against Zgpat | -0.931
91 | GGAACAAGAAACCACAAUGTT against Agpat1 | 0.281
92 | GGAGAAAAAGAUCUCAGCUTT against D830039M14Rik | -0.021
93 | GGACUACCAGUUUUACAUCTT against Ssr1 | 1.25
94 | GGAUAAUUUUGGAAGCAGATT against Rheb | -0.299
95 | GGAGCCGUACAUCUUACACTT against Abhd1 | 0.33
96 | GCCUUACUGACUCGUGUCCTT against Ccp110 | -2.33 (active)
97 | GGGAAGAAAGACUCAAACUTT against Dcdc2a | 0.919
98 | GGCCUGAGUAUAAAGUUAGTT against Wbp2 | 1.6
99 | GGAAACAGAUUUAAAGUGATT against Efcc1 | 1.03
100 | GCGGACUACUAUGCUAAAGTT against Tgfb1 | 1.08
101 | GAUCUUUCGACACAUCACCTT against Cyp4a12a | -2.02 (active)
102 | GCUUUCAGUGAGGUACAAGTT against Gm4425 | -1.25
103 | GGACGGCAAAUUUGGUUUCTT against Mmp9 | 1.28
104 | UAAUGGCUGCUGUCUCCUGTT against Olfr441 | 0.405
105 | GCUGAGUUCAUUGCAAUGCTT against Cyp4a12b | 0.274
106 | GGUUCUUGUUCAUUCUCUUTT against Slc4a4 | -0.0837
107 | GGAUGGACCAUCAGCUUCATT against Olfr1152 | -2.25 (active)
